Among all 59,000 compounds or so, about 35 (0.06%) were called active. Not shown: some 19% with an inconclusive outcome. No stated cut-off is given here; in the data, active means max dye-equivalent concentration above about 10 nM; inconclusive means between about 1.1 nM and that limit; inactive means weaker than that. What follows is part of a selection rich in actives, with near analogues and random picks from the rest.

This assay in a line: qHTS Assay for Spectroscopic Profiling in Texas Red Spectral Region. The following applies: Compound fluorescence, Texas Red channel, 547/618 nm. The source says: NIH Molecular Libraries Screening Centers Network [MLSCN] NIH Chemical Genomics Center [NCGC] […] Occasionally, the artifactual effect may originate from the compound#s own spectral or other biophysical properties which generally tend to track its assay concentration. Pre-screening/profiling the library with respect to the compounds# spectral properties should help one exclude false positives early on. While the most informative fluorescent profiling data set is obtained by performing a full excitation and emission scan of each well by using a monochromator-based plate reader, such an approach is practical only on a very limited scale as scanning each well requires long time. An alternative approach, applied here, is to perform plate reader scans using selected excitation and emission wavelength pairs to generate a multidimensional relational database that correlates compound concentration and the respective relative fluorescence intensity at a given wavelength set. A standard curve of Texas Red (TR) present on each plate as six-point concentration series, was used to compute a normalized fluorescence response, termed dye-equivalent concentration, for each compound at each concentration.
NCGC Assay Protocol Summary: Buffer: 100 mM Tris buffer, pH 8.0 Dye standard plate: The wells in columns 1 through 4 of a Kalypsys polypropylene 1536-well compound plate were filled with standard solutions of fluorophore corresponding to the spectral region of interest. Solutions of TR were placed in the following wells: U1, V1: 3 mM, U2, V2: 300 uM, U3, V3: 30 uM, U4, V4: zero (DMSO), W1, X1: 3 uM, W2, X2: 900 nM, W3, X3: 300 nM, W4, X4: zero (DMSO). Assay Steps: Six uL of buffer were dispensed to 1536-well Greiner black plates. Compounds and dye standards (23 nL) were transferred via Kalypsys PinTool. The plates were incubated for 15 min at room temperature, and then read on ViewLux (Perkin-Elmer) High-throughput CCD imager using 547 nm and 618 nm excitation and emission filter set. Keywords: NIH Roadmap, MLSCN, MLI, MLSMR, qHTS, NCGC, Texas Red, Fluorescent Profiling.
`COc1ccc2[nH]c(=O)c(CN(CC3CCCO3)C(=O)Nc3ccccc3)cc2c1` (configuration not stated): the max dye-equivalent concentration result was “inactive”. On to `COc1cccc(Cn2c(=O)c(CCc3ccccc3)nc3cnc(N(C)C)nc32)c1`, for which the max dye-equivalent concentration result was “inactive”. For `CCC(c1nnnn1C1CCCC1)N1CCN(C(=O)c2ccco2)CC1` (configuration not stated), the max dye-equivalent concentration entry is “inactive”. In the case of `Fc1cnc(N2CCOCC2)nc1NCc1ccccc1`, the max dye-equivalent concentration result was “inactive”.

For `CCNc1ncc2ncc(=O)n(Cc3cccc(OC)c3)c2n1`, the max dye-equivalent concentration result is “inactive”. For the compound `COC(=O)[C@@H]1[C@H]2C[C@H]3c4[nH]c5cc(OC)ccc5c4CCN3C[C@@H]2C[C@@H](OC(=O)c2cc(OC)c(OC)c(OC)c2)[C@@H]1OC`, the max dye-equivalent concentration result is “inactive”. With `Cc1nn(-c2ccccc2)c2sc(C(=O)N(Cc3ccco3)C(C)C(=O)NC(C)(C)C)cc12` (configuration not stated), the max dye-equivalent concentration entry is “inactive”. With `COc1ccc(C)cc1NC(=O)CSc1nc(SC)ns1`, the max dye-equivalent concentration entry was “inactive”. For `Nc1nonc1-c1nc2ccccc2n1CCC(=O)O`, the max dye-equivalent concentration entry was “inactive”.

As to `CC(C)c1nc(N2CCOCC2)c(C#N)c2c1COC(C)(C)C2`, the max dye-equivalent concentration entry is “inactive”.

Turning to `COc1ccc(OC)c(CN2C(=O)CCC2(C)C(=O)NC2CCCCCC2)c1` (configuration not stated), the max dye-equivalent concentration entry was “inactive”. In the case of `O=c1c(-c2cc(F)cc(F)c2)nc2cnc(Oc3ccccc3)nc2n1C[C@H]1CCCO1`, the max dye-equivalent concentration result is “inactive”. As for `CC(C)OC(=O)C(C#N)c1nc2ccccc2nc1N1CCN(Cc2ccc3c(c2)OCO3)CC1` (configuration not stated), the max dye-equivalent concentration result is “inactive”. Turning to `COc1ccc2nc(NC3=NCN(CC4CCCO4)CN3)nc(C)c2c1` (configuration not stated), the max dye-equivalent concentration result is “inactive”.

For the compound `CCOC(=O)c1[nH]c2ccc(C)cc2c1N=C(C)N(C)C`, the max dye-equivalent concentration result is “inactive”. As for `CCCCn1c(SCC(=O)N2CCC(C(=O)OCC)CC2)nc2cc(S(N)(=O)=O)ccc21`, the max dye-equivalent concentration entry was “inactive”. For `Cc1cc(C(F)(F)F)n2ncc(-c3ccccc3)c2n1`, the max dye-equivalent concentration entry was “inactive”. Take `COCCn1c(=O)c(-c2cccs2)nc2cncnc21`: the max dye-equivalent concentration result was “inactive”.

With `CC[C@]1(C)CC(=O)NC1=O`, the max dye-equivalent concentration result is “inactive”. Under `c1ccc(-c2oc3ncnc(N4CCOCC4)c3c2-c2ccccc2)cc1` stands “inactive”; under `O=C1CSC(c2cccc(F)c2)N1c1ccccc1F` (configuration not stated), “inactive”; under `CN(C)CCNC(=O)C(C(=O)c1ccccc1)n1ccccc1=O` (configuration not stated), “inactive”. For `O=C(CN(c1ccc2c(c1)OCCO2)S(=O)(=O)c1ccccc1)Nc1ccc2c(c1)OCO2`, the max dye-equivalent concentration result is “inactive”.

Turning to `COc1cccc(-c2cc(NCCc3c[nH]c4ccc(OC)cc34)ncn2)c1`, the max dye-equivalent concentration result is “inactive”. In the case of `O=c1c(-c2ccc(F)cc2)nc2cnc(N3CCOCC3)nc2n1-c1ccccc1` it was “inactive”. With `CCc1ccccc1N(CC(=O)N1CCN(c2ccccc2F)CC1)S(C)(=O)=O`, the max dye-equivalent concentration result is “inactive”. Consider `CN(C)/C=C1/Nc2ccccc2C1=O`, for which the max dye-equivalent concentration entry is “inactive”. As for `COCCNC(=S)c1ccc(OC)cc1`, the max dye-equivalent concentration result is “inactive”.

Regarding `O=C(O)CS(=O)c1ccc2c3c(cccc13)C(=O)c1ccccc1-2` (configuration not stated), the max dye-equivalent concentration entry was “inactive”. Consider `CC(C)(C)c1csc(NC2=NS(=O)(=O)c3ccccc32)n1`, for which the max dye-equivalent concentration result is “inactive”.

Turning to `Cc1cc(C)n(-c2ccc(Cl)c(C(=O)O)n2)n1`, the max dye-equivalent concentration entry was “inactive”. For `O=C1NC(=O)[C@@](Cc2ccccc2)(c2cccnc2)N1`, the max dye-equivalent concentration result was “inactive”. As for `COc1ccc(C(C(O)C(=O)c2c[nH]c3ccccc23)N2CCN(c3ccccc3)CC2)cc1` (configuration not stated), the max dye-equivalent concentration entry was “inactive”.

For `C[N+]1(CCNC(=O)/C=N/O)CCCCC1`, the max dye-equivalent concentration entry is “inactive”. For `COc1ccc(C(=O)N(CCN2CCOCC2)CC(=O)NC2CCCC2)cc1OC`, the max dye-equivalent concentration result was “inactive”. Regarding `O=C(O)[C@@H](S)[C@H](S)C(=O)O`, the max dye-equivalent concentration entry was “inactive”. For `COc1ccccc1NC(=O)CSc1nc2sc(C)c(C)c2c(=O)n1Cc1ccco1`, the max dye-equivalent concentration entry was “inactive”. Take `COc1ccc(-n2c(SCC(=O)NCc3cccs3)nnc2-c2ccoc2C)cc1`: the max dye-equivalent concentration entry was “inactive”. `Cc1c(C)c2c(c(C)c1O)CC[C@@](C)(CN1CCN(c3cc(N4CCCC4)nc(N4CCCC4)n3)CC1)O2`: the max dye-equivalent concentration entry was “inactive”. Regarding `COc1ccc(-c2ccnc(SCC(=O)N3CCOCC3)n2)cc1`, the max dye-equivalent concentration entry was “inactive”. With `Cc1cc(N2CCCC2)n2nc(C)c(-c3ccccc3)c2n1`, the max dye-equivalent concentration result was “inactive”. Turning to `c1ccc2c(Nc3ccncc3)nc(-c3ccc4c(c3)OCO4)nc2c1`, the max dye-equivalent concentration entry was “inactive”. Consider `O=C(OCC(O)C(O)COC(=O)c1ccccc1)c1ccccc1` (configuration not stated), for which the max dye-equivalent concentration entry was “inactive”. Under `COc1ccc(-c2nc3cnc(OC)nc3n(Cc3ccc(F)cc3)c2=O)cc1` stands “inactive”; under `CCOC(=O)C1CCN(C(=O)Cn2cc(C#N)c3ccccc32)CC1`, “inactive”. In the case of `CCOc1ccccc1/C=c1\sc2nc(-c3ccco3)nn2c1=O` it was “inactive”. In the case of `N#Cc1ccc(OCCN2C(=O)NC3(CCSC3)C2=O)cc1` (configuration not stated), the max dye-equivalent concentration entry is “inactive”. `COc1ccc(OCc2cccc(C(=O)N3CCCC3)c2)cc1`: the max dye-equivalent concentration entry was “inactive”.

For `CCOCCN(C=O)c1cccc(OC)c1`, the max dye-equivalent concentration entry is “inactive”. For the compound `CCc1cccc(C)c1NC(=O)CSc1nnc(-c2ccco2)n1N`, the max dye-equivalent concentration result was “inactive”. `CCC(C)(C(=O)NC1CCCC1)N(C(=O)CNC(C)=O)c1ccc(C)cc1` (configuration not stated): the max dye-equivalent concentration entry is “inactive”. Under `Cc1cc(C)nc(SCc2nnc(SCC(=O)Nc3ncc(C)s3)n2Cc2ccco2)n1` stands “inactive”; under `Cc1nc2cnc(N3CCNCC3)nc2n(Cc2ccc(F)cc2)c1=O`, “inactive”.

`CC(C)C(NC(=O)c1cccc(S(=O)(=O)N2CCOCC2)c1)C(=O)NCCc1ccccn1` (configuration not stated): the max dye-equivalent concentration result was “inactive”.

`CC(C)(C)n1nc2c(c1NC(=O)c1ccc(S(=O)(=O)N3CCCC3)cc1)CS(=O)C2` (configuration not stated): the max dye-equivalent concentration result is “inactive”. For `Cc1cc(C)c(C#N)c(SCc2ccccc2C(=O)O)n1`, the max dye-equivalent concentration entry is “inactive”.

For the compound `CC(C)[C@H](NC(=O)Nc1ccc(S(N)(=O)=O)cc1)C(=O)O`, the max dye-equivalent concentration entry was “inactive”.

Take `O=c1c(CCc2ccccc2)nc2cnc(N3CCNCC3)nc2n1Cc1cccs1`: the max dye-equivalent concentration entry is “inactive”. Under `CC(CCc1ccccc1)NC(=O)c1ccc(Br)o1` (configuration not stated) stands “inactive”; under `CC(=O)O[C@]1(C(C)=O)CC[C@@H]2[C@@H]3C=C(C)C4=CC(=O)CC[C@@]4(C)[C@H]3CC[C@]21C`, “inactive”. Under `CN(C)c1ccc(-c2nc(NCCN3CCOCC3)c3ccccc3n2)cc1` stands “inactive”; under `O=c1c(-c2ccc(F)cc2)nc2cnc(N3CCNCC3)nc2n1Cc1cccs1`, “inactive”; under `N#CCCn1c(=O)c(-c2cc(F)cc(F)c2)nc2cnc(Oc3ccccc3)nc21`, “inactive”.

With `Cc1ccc(C(=O)Nc2nnc(-c3cccs3)s2)cc1C`, the max dye-equivalent concentration entry was “inactive”.

Regarding `COC(=O)N1CCC2(CCCN(c3ccncc3)C2)CC1`, the max dye-equivalent concentration result is “inactive”. Take `O=C(c1cnccn1)N1CCC[C@@]2(CCN(Cc3ccncc3)C2)C1`: the max dye-equivalent concentration entry was “inactive”.

Take `COCCn1c(=O)c(-c2cc(F)cc(F)c2)nc2cncnc21`: the max dye-equivalent concentration entry was “inactive”.

(Values after PubChem BioAssay AID587 (National Center for Advancing Translational Sciences (NCATS), 2007).)
